The list is not random: actives were taken first. Their share in the collection is about 3.9%.
Anthrax LF prot = inhibitors of Bacillus anthracis lethal factor protease. P15917. multiplex microsphere protease cleavage assay, LF. inhibition, % at 10 µM. 360,000 compounds, 0.12% hits. AID 588501
SARS 3CLpro inh = SARS-CoV 3CLpro protease inhibition. P0C6X7. recombinant SARS-CoV 3CLpro, quenched FRET peptide cleavage. inhibition, % at 6 µM. 290,000 compounds, 0.14% hits; in the data active = inhibition above about 12%
BoNT A protease = blocks Botulinum neurotoxin A light chain protease; 360,000 compounds, 0.17% hits; multiplex microsphere protease substrate cleavage, flow cytometry; inhibition, % at 10 µM
Autofluor counter = counter-screen for toxin protease inhibitors: compound fluorescence; compound autofluorescence counterscreen, microsphere flow cytometry; hits give high values; fluorescence intensity (test concentration not listed); 360,000 compounds, 3.1% hits; AID 624483; in the data active = fluorescence intensity above about 16000; inconclusive = no clear call, values can overlap the other calls
BoNT F protease = blocks Botulinum neurotoxin F light chain protease; Multiplex microsphere protease cleavage assay, flow cytometry; inhibition, % at 10 µM; 360,000 compounds, 0.22% hits; in the data active = inhibition above about 35%, passing the limit was not always enough; inconclusive = no clear call, values can overlap the other calls
VHR inh abs = blocks human VHR1 dual specificity phosphatase; 290,000 compounds, 0.52% hits; recombinant VHR phosphatase, pNPP absorbance; inhibition, % at 13.3 µM; P51452; in the data active = inhibition above about 50%
Target sequence (P51452 whole entry, looked up): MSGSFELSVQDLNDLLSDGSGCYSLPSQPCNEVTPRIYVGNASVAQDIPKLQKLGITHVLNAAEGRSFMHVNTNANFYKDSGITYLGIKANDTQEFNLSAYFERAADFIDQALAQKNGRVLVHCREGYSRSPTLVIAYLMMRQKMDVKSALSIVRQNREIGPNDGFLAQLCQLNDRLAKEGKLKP
Each line names hits and unclear results; the compound was inactive in the other large screens. Rule as the data show it, unless noted: active = inhibition above about 30%; inconclusive = no clear call, values can overlap the other calls; inactive = below that.

O=C(c1cc(-c2ccc(F)cc2)on1)N1CCOCC1	none
COc1cccc(O)c1CN1CCCC(C(=O)c2cccc(C(F)(F)F)c2)C1 (configuration not stated)	none
CC(C)(C)n1nnnc1CN1CCC(NC(=O)NC2CCCCC2)CC1	none
O=C(NCC1CCCO1)C1CC(c2ccccc2Cl)=NO1 (configuration not stated)	Autofluor counter 21967
N=c1oc2ccc3ccccc3c2cc1-c1nc(-c2ccccc2)cs1	Anthrax LF prot 32.0, BoNT A protease 34.2
CCc1ccc(NC(=O)CCCOc2cc(=O)n(C)c3ccccc23)cc1	none (no result: SARS 3CLpro inh, VHR inh abs)
COc1ccc(CCNC(=O)c2cc(S(=O)(=O)N3CCOCC3)ccc2F)cc1	none (no result: SARS 3CLpro inh, VHR inh abs)
Nc1c(C(=O)N2CCOCC2)sc(=S)n1-c1ccccc1	Autofluor counter 21197
O=C1/C(=C/c2ccc(N3CCCC3)cc2)NC(=S)N1C1CC1	VHR inh abs 52
CCOC(=O)Cn1c(-c2ccccn2)nc2ccccc21	none
F[B-](F)(F)COc1ccccc1	none (no result: SARS 3CLpro inh, VHR inh abs)
COc1cc(NC(=O)C2CC(c3cccc(OC)c3OC)=NO2)cc(OC)c1OC (configuration not stated)	Autofluor counter 22158
COC(=O)CCC(=O)Nc1ccc(Br)cc1	none
CCn1nc(C)c(CN2CCC(Oc3ccc(C(=O)N4CCCC4)cc3)CC2)c1C	VHR inh abs 57
CCCc1cc(=O)n2[nH]c(C)nc2n1	Autofluor counter 24470
COc1ccc(N=Cc2c(O)n(-c3cccc(C)n3)c(=O)c3ccccc23)c(OC)c1	Anthrax LF prot 62.9, BoNT F protease inconclusive
O=C(Nc1cccc2cccnc12)c1ccc2c(c1)OCCO2	BoNT A protease inconclusive, Autofluor counter 23021
O=C(CN1C(=O)C2CC=CCC2C1=O)Nc1ccc(S(=O)(=O)Nc2nccs2)cc1 (configuration not stated)	none
O=C(CSC1=Nc2ccccc2C2CC=NN12)Nc1ccc(F)c(F)c1F (configuration not stated)	none (no result: SARS 3CLpro inh, VHR inh abs)
O=C(O)Cn1nc2ccccc2n1	BoNT A protease inconclusive, Autofluor counter 22940
COc1ccc(CNC(=O)c2cc(-c3ccco3)on2)cc1	Autofluor counter 20809
CSc1nnc([C@@H](N)Cc2c[nH]c3ccccc23)o1	none
Cc1cc(C)c(C(=O)N2CCCC(N3CCN(c4ccc(F)cc4)CC3)C2)o1 (configuration not stated)	none
COC(=O)c1sc(N)c(C(=O)OC)c1COC(=O)C12CC3CC(CC(O)(C3)C1)C2	none
COc1cc(C(=O)N(Cc2cccnc2)Cc2cc3cc4c(cc3[nH]c2=O)OCCO4)cc(OC)c1OC	Autofluor counter 22318
O=c1sc2ccccc2n1CCOc1ccccc1	Autofluor counter 23573
CC1CC(=O)c2cnc(N3CCOCC3)nc2C1 (configuration not stated)	none
CCOC(=O)C1C(=O)NC(N2CCCCC2)=NC1c1ccccc1 (configuration not stated)	Autofluor counter 22677
Cc1cc(C)cc(C(=O)N2CCCCCC2)c1	Autofluor counter 23038
CCOc1nc(-c2ccccc2)ccc1-c1noc(-c2cccs2)n1	Autofluor counter 20998
COC(=O)[C@]12CCCCC=C1N(Cc1ccc(Cl)cc1Cl)C(=O)[C@H](CC(=O)NCCC(C)C)C2	none (no result: SARS 3CLpro inh, VHR inh abs)
Cn1c(=O)cc(OCCCC(=O)Nc2ccc3c(c2)OCCO3)c2ccccc21	Autofluor counter 21630
COc1ccc(Cl)cc1N(CC(=O)Nc1ccccc1C(=O)N1CCCC1)S(C)(=O)=O	VHR inh abs 58
Cn1c(=O)oc2cc(S(=O)(=O)Nc3cccc4c3CCCC4)ccc21	none
O=C(CN1CCN(c2ccc(F)cc2)CC1)Nc1nccs1	none
COc1ccccc1CCNC(=O)c1ccc(C)o1	BoNT A protease inconclusive, Autofluor counter 21801
CC(C)(O)CC[C@H](OC(=O)c1ccccc1)[C@](C)(O)[C@H]1CC[C@@]2(O)C3=CC(=O)[C@@H]4C[C@@H](O)[C@H](O)C[C@]4(C)C3CC[C@]12C (some centres not stated)	none
Cc1cc(C(=O)N2CCCCCC2)cs1	Autofluor counter 23371
CCN(CC)c1ccc(C=Nc2cc(C)ccc2C)c(O)c1	BoNT A protease 72.4
COC(=O)c1cnn2c(C)c(Cc3cccc(F)c3)c(C)nc12	none
COc1ccc(-c2cn3ccccc3n2)cc1OC	Autofluor counter 20804
O=C(O)CCc1ccc(-c2cccs2)n1NC(=O)c1ccccc1Br	Autofluor counter 23254
COC(=O)c1ccccc1NC(=O)N1c2ccccc2CC1C (configuration not stated)	BoNT A protease inconclusive, Autofluor counter 20425
S=C(NN=C(c1ccccc1)c1ccccn1)N(Cc1ccccn1)Cc1ccccn1	Anthrax LF prot 43.0, BoNT A protease 51.4, BoNT F protease 42.5 (no result: SARS 3CLpro inh, VHR inh abs)
COc1cccc(OC)c1NC(=O)C1CCCN1C(=O)Nc1ccccc1F (configuration not stated)	none
O=C(NCc1ccc(Cl)cc1)c1noc2c1CCCC2	none
COc1ccccc1C(CNC(=O)c1cccc(S(=O)(=O)Nc2ccc(F)cc2)c1)N1CCCC1 (configuration not stated)	Autofluor counter 25818 (no result: SARS 3CLpro inh, VHR inh abs)
CCn1c(SCc2nc3ccccc3c(=O)[nH]2)nnc1-c1ccncc1	none
O=C1/C(=C/c2cccs2)N=C(c2cccs2)N1Nc1ccccc1	none
CCOC(=O)/C(C#N)=C/c1cc2ccccc2nc1N1CCCCC1	BoNT A protease 31
CC(C)(C)C(=O)COC(=O)CCc1nc2ccccc2[nH]c1=O	none
CN(Cc1cccc(Cl)c1Cl)C(=O)c1cc(S(=O)(=O)N2CCOCC2)ccc1F	none (no result: SARS 3CLpro inh, VHR inh abs)
CCOC(=O)C1=C[C@@H](C(C)C)N(S(=O)(=O)c2ccc(C)cc2)[C@H]1c1ccc(C(F)(F)F)cc1	none (no result: SARS 3CLpro inh, VHR inh abs)
COc1ccccc1CNC(=O)c1ccc(N2CCOCC2)c([N+](=O)[O-])c1	none
CC1Cc2ccccc2N1C(=O)COC(=O)c1ccccc1NCCO (configuration not stated)	none (no result: SARS 3CLpro inh, VHR inh abs)
O=C(NCC1CCCO1)c1ccc(Br)o1 (configuration not stated)	none
CC12CC3(C)CC(C)(C1)CC(C(=O)Nc1nn[nH]n1)(C2)C3	none
Cc1ccc(S(=O)(=O)n2cnc3ccccc32)cc1	Autofluor counter 16399
CCC(C)(C)c1ccc(OCCN2C(=O)NC(C)(C)C2=O)cc1	Autofluor counter 22180
Cc1noc(C)c1NC(=O)N(C)C[C@H]1Oc2ccc(NC(=O)NC3CCCCC3)cc2C(=O)N([C@H](C)CO)C[C@@H]1C	none (no result: SARS 3CLpro inh, VHR inh abs)
O=C(COc1ccc(S(=O)(=O)NC2CCCCC2)cc1)N1CCN(c2cccc(Cl)c2)CC1	Autofluor counter 22384
COc1ccc(-c2cc(CCCC(=O)NCCc3ccc(OC)cc3OC)no2)cc1	Autofluor counter 24435
Cc1ccc(C(=O)NC(C)c2ccc(C)c(C)c2)s1 (configuration not stated)	BoNT F protease inconclusive (no result: SARS 3CLpro inh, VHR inh abs)
O=C(c1ccc(C(=O)N2CCCCCC2)cc1)N1CCCCCC1	none
